Measurements: the supplement of paper PMC11732987, “Enantioselective OTUD7B fragment discovery through chemoproteomics screening and high-throughput optimisation” (Communications Chemistry, 2025)

How the values were obtained:
Test in all cases: log2 ratio of Biotin-Ahx-Ub-VS probe labelling (fragment/DMSO); higher = less target engagement (more negative = stronger competition), active = hit call of the paper (q ≤ 0.05, log2 ratio ≤ -1)
Conditions in all cases: compound concentration: 200 uM; treatment time: 3 h
USP42 = target: T1, USP42 (UniProt Q9H9J4)
T1 sequence (whole entry): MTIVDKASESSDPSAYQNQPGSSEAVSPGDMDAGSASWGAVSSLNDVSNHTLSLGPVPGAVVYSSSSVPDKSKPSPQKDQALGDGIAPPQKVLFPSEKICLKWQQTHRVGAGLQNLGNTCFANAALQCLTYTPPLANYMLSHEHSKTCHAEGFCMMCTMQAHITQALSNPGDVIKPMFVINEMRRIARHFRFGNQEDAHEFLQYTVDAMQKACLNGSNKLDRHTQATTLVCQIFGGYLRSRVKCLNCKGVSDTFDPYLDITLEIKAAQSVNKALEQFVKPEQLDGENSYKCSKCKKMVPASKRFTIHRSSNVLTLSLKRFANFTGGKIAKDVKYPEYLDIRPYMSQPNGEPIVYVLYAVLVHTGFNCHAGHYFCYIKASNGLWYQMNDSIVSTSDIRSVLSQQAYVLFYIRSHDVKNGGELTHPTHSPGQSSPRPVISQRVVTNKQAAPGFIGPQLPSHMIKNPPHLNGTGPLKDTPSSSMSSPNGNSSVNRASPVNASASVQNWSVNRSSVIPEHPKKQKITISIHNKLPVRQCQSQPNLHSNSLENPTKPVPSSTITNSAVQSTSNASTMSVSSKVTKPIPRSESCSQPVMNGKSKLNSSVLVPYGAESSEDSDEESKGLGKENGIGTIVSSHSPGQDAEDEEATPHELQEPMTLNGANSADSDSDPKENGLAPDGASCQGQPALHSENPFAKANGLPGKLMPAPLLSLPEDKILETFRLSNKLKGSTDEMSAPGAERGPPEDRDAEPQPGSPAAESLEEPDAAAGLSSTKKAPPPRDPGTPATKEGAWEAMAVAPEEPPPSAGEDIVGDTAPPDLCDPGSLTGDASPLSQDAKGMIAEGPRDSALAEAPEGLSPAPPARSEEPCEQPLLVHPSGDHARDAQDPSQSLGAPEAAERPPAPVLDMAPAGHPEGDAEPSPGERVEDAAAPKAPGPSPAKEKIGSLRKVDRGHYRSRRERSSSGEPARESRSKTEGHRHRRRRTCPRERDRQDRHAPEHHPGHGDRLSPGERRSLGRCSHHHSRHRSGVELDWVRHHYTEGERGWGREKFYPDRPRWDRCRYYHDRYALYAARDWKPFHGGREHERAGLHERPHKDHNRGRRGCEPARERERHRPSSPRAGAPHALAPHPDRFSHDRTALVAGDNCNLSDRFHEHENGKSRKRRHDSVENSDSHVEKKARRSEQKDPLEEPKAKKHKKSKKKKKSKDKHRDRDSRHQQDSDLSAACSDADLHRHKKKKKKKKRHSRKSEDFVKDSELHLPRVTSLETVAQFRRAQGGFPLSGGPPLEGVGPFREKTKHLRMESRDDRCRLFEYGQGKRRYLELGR
How it was run: (§1)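 HEK293T lysate (495 µg per sample, in Tris/CHAPS/IGEPAL buffer with protease inhibitors) was exposed in triplicate for 3 h to fragment at 200 µM or to vehicle, then to Biotin-Ahx-Ub-VS at 0.5 µM final for 1 h. Labelled DUBs were enriched on NeutrAvidin, digested with LysC and trypsin, and analysed by diaPASEF LC-MS/MS. Spectronaut label-free quantities were normalised to the global median, and values are average log2 ratios of fragment over vehicle from an unpaired t-test. Only proteins with ≥2 unique peptides were used.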

USP46 = USP46 (UniProt P62068)
How it was run: as §1

USP47 = target: T2, USP47 (UniProt Q96K76)
T2 sequence (whole entry): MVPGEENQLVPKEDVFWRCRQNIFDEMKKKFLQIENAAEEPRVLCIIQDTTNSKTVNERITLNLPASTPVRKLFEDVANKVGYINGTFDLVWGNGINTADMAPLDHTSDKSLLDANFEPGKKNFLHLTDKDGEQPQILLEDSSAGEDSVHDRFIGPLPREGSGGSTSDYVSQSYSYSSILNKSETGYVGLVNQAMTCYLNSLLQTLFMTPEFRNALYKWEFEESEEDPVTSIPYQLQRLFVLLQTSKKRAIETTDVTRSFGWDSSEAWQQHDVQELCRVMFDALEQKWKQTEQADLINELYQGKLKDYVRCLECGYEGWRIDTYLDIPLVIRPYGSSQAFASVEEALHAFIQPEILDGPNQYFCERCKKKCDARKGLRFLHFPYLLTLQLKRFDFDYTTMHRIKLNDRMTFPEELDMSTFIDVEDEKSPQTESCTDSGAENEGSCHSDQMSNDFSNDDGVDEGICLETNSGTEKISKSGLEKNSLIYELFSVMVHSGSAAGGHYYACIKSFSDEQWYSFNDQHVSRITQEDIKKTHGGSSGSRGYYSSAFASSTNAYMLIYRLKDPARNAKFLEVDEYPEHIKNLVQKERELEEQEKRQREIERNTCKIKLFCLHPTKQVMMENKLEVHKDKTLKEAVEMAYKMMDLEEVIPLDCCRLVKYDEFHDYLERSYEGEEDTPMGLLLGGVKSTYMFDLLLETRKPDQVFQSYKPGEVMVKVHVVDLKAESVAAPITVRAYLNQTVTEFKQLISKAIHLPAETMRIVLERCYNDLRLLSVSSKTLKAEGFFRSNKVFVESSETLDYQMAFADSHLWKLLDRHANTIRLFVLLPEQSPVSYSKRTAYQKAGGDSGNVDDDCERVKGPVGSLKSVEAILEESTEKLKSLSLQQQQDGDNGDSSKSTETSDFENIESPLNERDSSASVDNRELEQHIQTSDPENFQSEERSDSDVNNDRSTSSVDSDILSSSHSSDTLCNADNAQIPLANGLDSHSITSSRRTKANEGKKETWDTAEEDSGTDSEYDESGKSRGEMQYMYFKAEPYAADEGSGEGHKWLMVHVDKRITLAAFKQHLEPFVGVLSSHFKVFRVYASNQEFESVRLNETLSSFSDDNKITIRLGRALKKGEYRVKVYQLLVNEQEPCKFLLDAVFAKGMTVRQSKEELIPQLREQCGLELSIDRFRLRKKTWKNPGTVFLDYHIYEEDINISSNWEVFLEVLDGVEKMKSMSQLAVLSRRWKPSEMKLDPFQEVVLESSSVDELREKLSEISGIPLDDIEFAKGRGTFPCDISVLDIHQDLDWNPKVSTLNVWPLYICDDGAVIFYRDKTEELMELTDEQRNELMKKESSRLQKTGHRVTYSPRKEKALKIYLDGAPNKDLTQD
How it was run: as §1

USP48 = target: T3, USP48 (UniProt Q86UV5)
T3 sequence (whole entry): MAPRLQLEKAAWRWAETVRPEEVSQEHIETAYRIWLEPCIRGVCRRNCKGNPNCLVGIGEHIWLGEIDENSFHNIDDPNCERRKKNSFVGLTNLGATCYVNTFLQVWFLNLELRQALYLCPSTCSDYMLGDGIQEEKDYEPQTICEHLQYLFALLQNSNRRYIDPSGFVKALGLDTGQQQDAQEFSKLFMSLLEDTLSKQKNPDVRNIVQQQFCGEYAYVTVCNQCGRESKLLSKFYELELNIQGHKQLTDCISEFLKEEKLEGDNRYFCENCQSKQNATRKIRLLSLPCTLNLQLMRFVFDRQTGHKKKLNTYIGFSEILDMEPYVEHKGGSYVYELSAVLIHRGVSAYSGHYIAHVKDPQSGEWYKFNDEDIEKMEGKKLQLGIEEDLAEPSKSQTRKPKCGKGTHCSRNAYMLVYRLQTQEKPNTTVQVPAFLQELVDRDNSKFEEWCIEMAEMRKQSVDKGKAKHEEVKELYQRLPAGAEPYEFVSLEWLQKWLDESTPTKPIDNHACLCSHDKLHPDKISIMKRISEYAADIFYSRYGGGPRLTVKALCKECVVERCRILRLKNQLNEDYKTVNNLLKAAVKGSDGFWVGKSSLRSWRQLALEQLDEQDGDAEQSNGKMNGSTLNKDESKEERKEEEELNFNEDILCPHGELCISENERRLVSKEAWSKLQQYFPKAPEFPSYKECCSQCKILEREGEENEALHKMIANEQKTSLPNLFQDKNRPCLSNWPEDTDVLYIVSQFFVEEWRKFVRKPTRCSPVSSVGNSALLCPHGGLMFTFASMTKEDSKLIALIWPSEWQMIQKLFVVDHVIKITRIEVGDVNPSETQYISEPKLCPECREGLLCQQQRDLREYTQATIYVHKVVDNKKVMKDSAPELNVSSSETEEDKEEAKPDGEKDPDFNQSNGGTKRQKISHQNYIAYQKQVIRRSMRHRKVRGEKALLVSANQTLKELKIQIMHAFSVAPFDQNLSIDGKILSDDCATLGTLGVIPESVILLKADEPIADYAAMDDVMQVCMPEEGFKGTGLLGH
How it was run: as §1

USP5 = target: T4, USP5 (UniProt P45974)
T4 sequence (whole entry): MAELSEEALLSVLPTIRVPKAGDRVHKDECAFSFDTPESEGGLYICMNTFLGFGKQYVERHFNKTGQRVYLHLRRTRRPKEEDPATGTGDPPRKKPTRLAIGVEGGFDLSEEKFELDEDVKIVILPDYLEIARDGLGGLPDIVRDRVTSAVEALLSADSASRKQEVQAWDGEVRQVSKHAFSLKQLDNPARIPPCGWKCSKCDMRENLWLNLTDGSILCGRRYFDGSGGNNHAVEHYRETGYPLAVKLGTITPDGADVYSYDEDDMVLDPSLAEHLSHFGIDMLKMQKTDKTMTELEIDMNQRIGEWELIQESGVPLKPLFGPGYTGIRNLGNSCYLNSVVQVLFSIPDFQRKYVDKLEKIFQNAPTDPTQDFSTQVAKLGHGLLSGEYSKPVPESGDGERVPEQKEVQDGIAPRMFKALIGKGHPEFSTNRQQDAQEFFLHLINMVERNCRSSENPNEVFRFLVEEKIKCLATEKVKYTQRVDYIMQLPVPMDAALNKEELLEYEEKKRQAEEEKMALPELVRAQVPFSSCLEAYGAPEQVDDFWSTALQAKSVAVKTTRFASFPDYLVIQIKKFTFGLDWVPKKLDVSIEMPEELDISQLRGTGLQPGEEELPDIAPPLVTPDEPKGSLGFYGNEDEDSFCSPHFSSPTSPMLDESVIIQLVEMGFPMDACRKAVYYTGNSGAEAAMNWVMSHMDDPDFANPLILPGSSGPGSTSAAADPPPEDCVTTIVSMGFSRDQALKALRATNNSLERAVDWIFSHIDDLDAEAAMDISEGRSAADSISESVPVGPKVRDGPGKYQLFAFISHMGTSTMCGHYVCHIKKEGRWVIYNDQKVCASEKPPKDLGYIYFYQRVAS
How it was run: as §1

USP54 = USP54 (UniProt Q70EL1)
How it was run: as §1

USP7 = USP7 (UniProt Q93009)
How it was run: as §1

USP8 = target: T5, USP8 (UniProt P40818)
T5 sequence (whole entry): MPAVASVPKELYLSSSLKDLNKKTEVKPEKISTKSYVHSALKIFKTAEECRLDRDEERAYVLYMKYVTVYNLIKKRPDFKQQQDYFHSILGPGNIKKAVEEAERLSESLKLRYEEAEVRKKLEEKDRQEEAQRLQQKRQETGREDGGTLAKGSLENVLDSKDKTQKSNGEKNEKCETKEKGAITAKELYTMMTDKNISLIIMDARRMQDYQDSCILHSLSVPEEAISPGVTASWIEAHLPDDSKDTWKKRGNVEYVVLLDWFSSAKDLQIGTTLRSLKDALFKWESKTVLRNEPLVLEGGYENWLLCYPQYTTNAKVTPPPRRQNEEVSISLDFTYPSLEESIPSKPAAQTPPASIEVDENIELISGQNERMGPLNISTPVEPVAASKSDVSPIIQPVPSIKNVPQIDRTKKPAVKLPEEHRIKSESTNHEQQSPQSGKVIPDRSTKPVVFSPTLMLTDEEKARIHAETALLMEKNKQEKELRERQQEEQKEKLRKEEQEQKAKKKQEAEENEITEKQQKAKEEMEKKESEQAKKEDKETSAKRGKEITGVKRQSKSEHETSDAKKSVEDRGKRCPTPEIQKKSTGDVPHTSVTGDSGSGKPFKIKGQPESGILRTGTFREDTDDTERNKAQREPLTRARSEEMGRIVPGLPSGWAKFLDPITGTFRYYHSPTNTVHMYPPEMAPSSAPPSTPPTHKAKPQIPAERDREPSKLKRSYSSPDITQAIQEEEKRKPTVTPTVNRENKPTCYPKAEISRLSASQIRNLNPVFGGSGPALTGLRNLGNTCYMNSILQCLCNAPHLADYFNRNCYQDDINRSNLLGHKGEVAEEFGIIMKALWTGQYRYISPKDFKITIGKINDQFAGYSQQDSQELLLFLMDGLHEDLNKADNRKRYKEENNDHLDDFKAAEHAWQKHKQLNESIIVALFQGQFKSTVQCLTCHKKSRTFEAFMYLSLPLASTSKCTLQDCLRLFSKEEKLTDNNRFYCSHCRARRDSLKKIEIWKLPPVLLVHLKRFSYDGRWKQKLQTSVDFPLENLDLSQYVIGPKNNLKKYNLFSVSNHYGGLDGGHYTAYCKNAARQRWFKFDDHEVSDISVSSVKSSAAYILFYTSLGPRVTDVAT
How it was run: as §1

Measured: log2 ratio of Biotin-Ahx-Ub-VS probe labelling

USP7, sequence (Q93009 whole entry, looked up): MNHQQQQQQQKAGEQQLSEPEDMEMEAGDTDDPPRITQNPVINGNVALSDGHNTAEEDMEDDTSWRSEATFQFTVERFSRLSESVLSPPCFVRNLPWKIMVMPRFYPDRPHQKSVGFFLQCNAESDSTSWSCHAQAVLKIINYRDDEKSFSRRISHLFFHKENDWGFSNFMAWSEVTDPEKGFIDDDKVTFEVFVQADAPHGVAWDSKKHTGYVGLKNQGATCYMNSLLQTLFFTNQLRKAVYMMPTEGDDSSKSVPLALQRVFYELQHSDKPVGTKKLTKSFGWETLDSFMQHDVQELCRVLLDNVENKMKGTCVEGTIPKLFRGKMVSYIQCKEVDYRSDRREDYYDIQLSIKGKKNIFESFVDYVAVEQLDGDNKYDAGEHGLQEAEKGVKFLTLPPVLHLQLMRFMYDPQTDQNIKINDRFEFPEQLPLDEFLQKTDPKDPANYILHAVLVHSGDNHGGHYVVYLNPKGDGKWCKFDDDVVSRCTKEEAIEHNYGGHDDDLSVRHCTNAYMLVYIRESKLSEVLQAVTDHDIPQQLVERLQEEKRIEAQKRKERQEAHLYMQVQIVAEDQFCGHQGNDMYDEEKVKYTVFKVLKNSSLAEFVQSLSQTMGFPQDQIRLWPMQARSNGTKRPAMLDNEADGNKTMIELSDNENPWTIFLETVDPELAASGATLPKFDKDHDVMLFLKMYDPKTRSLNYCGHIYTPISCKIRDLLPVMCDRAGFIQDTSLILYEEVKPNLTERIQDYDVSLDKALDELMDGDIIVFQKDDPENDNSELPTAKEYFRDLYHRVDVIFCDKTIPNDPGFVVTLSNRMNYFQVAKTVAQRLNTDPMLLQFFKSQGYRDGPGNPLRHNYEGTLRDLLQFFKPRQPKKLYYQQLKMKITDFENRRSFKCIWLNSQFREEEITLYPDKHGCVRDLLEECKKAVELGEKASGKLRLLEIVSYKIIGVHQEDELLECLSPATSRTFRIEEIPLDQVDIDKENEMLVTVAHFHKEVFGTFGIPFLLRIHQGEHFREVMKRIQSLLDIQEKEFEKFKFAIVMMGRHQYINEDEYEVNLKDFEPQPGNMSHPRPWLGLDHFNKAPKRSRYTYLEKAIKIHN
USP46, sequence (P62068 whole entry): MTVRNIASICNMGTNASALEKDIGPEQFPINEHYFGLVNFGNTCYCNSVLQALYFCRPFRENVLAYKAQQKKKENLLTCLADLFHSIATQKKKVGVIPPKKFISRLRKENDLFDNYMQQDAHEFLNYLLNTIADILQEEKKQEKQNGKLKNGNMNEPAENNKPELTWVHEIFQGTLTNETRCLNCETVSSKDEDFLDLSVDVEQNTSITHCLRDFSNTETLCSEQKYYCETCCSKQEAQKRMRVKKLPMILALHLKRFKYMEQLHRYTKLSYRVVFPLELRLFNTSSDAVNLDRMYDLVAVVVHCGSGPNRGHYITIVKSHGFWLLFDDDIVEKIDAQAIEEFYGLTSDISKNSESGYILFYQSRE
USP54, sequence (Q70EL1 whole entry): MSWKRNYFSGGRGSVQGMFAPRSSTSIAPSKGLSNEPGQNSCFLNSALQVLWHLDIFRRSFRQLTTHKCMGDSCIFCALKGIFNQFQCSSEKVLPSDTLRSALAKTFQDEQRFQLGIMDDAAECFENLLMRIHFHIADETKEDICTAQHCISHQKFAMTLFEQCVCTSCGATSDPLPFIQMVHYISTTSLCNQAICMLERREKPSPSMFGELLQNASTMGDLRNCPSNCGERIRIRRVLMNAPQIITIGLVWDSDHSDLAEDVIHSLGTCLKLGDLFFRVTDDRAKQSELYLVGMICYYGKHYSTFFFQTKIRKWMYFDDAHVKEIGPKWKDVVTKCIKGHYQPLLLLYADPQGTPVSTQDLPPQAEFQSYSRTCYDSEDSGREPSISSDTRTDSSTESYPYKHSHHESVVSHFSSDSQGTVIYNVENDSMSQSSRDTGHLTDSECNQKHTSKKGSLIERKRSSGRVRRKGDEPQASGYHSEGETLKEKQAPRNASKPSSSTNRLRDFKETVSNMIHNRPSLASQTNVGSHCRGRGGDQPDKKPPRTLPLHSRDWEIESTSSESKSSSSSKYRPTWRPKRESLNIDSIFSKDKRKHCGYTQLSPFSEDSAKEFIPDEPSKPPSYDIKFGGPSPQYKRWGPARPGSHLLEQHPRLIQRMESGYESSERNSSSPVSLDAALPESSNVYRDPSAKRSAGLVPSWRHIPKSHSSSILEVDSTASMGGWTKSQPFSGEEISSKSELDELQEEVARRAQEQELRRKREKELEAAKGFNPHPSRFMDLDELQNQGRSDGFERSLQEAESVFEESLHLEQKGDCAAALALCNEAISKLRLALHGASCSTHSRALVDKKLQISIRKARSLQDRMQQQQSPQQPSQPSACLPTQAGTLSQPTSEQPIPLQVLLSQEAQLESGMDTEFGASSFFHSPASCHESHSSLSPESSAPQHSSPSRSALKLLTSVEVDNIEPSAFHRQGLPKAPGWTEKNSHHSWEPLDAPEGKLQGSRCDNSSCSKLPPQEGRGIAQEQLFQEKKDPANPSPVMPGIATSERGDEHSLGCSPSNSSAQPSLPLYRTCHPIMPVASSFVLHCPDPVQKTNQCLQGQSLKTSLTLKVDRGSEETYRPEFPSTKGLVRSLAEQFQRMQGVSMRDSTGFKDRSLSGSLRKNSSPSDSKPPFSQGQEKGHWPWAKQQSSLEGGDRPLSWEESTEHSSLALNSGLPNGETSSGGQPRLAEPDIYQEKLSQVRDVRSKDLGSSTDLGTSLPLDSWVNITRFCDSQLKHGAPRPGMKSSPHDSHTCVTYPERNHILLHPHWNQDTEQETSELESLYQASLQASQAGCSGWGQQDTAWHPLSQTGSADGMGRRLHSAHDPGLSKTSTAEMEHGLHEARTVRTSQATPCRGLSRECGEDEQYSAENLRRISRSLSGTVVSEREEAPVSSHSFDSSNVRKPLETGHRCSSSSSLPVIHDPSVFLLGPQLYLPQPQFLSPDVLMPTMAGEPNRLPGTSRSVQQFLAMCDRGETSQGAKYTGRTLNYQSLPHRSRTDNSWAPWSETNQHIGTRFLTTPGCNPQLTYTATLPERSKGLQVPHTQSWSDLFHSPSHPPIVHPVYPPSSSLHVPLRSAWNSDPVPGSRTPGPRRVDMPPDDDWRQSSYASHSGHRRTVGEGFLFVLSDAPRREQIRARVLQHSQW

NC(=O)C(Cc1ccccc1)NC(=O)CCl (stereo not drawn)
inactive: USP42 -0.119 | USP46 0.0497 | USP47 -0.239 | USP48 -0.238 | USP5 0.0132 | USP54 0.357 | USP7 -0.174 | USP8 -0.047
